Hits are enriched below; roughly 21% of the tested compounds scored in any of these assays.
NS1 function inh – influenza NS1 inhibition; Potency, µM (titrated, usually from 46.1 µM), for the others: top-dose activity, positive = more growth; AID 2326; hit rate 0.4% among 270,000; also: potency is read from the fitted curve at half-maximal effect; actives are rising curves; nearly all actives have a fitted effect of over 50% in size
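Recovery from NS1-induced slow growth read by OD600 in budding yeast switched to galactose assay medium (pH 6.0, -URA) at 1:100 dilution. Compound 23 nl per well; the matching strain lacking NS1 serves as control.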
Shiga inhibitor – Shiga toxin inhibition | hit rate 9.2% among 290,000 | Vero cells, Shiga toxin protein synthesis inhibition reporter | inhibition, % at 38.7 µM; in the data active = inhibition mostly above about 28%, no sharp cut-off; inactive = mostly below about 43%; also: 0% is about no effect
Pf growth 96h – P. falciparum growth inhibition at 96 hour, primary screen for plastid delayed-death inhibitors | P. falciparum luciferase reporter growth, 96 h | Potency, µM (series often up to 28.7 µM), for inactives: top-dose activity change, negative = inhibition, hits mostly inhibitors | hit rate 6.9% among 320,000; active = well fitted inhibition curve with a large enough effect; inconclusive = small, poorly fitted or top-dose-only effect, or another doubt; inactive = no such curve, though single readings can be large or run the other way; also: potency is read from the fitted curve at half-maximal effect; % is scaled to controls: 0 for no effect and ±100 for the full control effect
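Plates of compound plus infected erythrocytes (2% hematocrit, 0.05% parasitemia final) incubate 96 hours, 37 C, 5% CO2. Detection reagent added; reduced luminescence from the parasites' luciferase reporter flags inhibition.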
Cycloheximide cs – affects cycloheximide protein synthesis inhibition readout, counter-screen. cell reporter, cycloheximide protein synthesis inhibition counterscreen. max response, %. hit rate 12% among 300,000. AID 2314; in the data active = max response mostly above about 13%, no sharp cut-off; inactive = mostly below about 14%; also: read at 38.3 µM for the half of the compounds with a filed dose; 0% is about no effect
SARS PLpro yeast – blocks SARS-CoV papain-like protease in a yeast assay; S. cerevisiae expressing SARS-CoV PLpro, growth rescue; Potency, µM (series often up to 32.9 µM), for the others: at the highest dose activity, positive = growth rescue, hits mostly activators; hit rate 0.19% among 330,000; AID 485353; also: potency is read from the fitted curve at half-maximal effect; 0% is about no effect; nearly all actives have a fitted effect of over 55% in size
Pf growth 48h – inhibits P. falciparum growth in the first generation, 48 h; P. falciparum luciferase growth in erythrocytes, 48 h; Potency, µM (titrated, usually from 28.7 µM), for inactives: at the highest dose activity change, negative = inhibition, usual class: inhibitors; hit rate 5.9% among 310,000; AID 504832; active = well fitted inhibition curve with a large enough effect; inconclusive = small, poorly fitted or top-dose-only effect, or another doubt; inactive = no such curve, though single readings can be large or run the other way; also: potency is read from the fitted curve at half-maximal effect; % is scaled to controls: 0 for no effect and ±100 for the full control effect
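Erythrocytes infected with P. falciparum carrying an integrated firefly luciferase reporter (2% hematocrit, 0.1% parasitemia final) were exposed to compounds in RPMI 1640 with 0.5% Albumax at 37 C, 5% CO2. Growth inhibition was scored as reduced luminescence.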
* hit, by the source's call; i = inactive; ? = inconclusive; · = no result given; + = active, no number. Unless noted, calls follow the shape of the full dose curve.

SMILES	NS1 function inh	Shiga inhibitor	Pf growth 96h	Cycloheximide cs	SARS PLpro yeast	Pf growth 48h
Cc1ccccc1-c1cc(C(=O)NCc2ccco2)nn1CC1CC(c2cccc([N+](=O)[O-])c2)=NO1 (configuration not stated)	·	·	·	·	-2%	·
CC1CCCN(c2nc(NCc3ccco3)nc(N)c2[N+](=O)[O-])C1 (configuration not stated)	-13%	0	?	3	-20%	-22%
O=C(Nc1nc2ccccc2[nH]1)c1ccccc1[N+](=O)[O-]	·	51*	65%	35*	0%	145%
Cc1ccc(C)c(NC(=S)N2CCC(NC(=O)c3ccc(F)cc3)CC2)c1	4%	-3	5%	-2	-3%	-6%
C=C(C)c1cccc(C(C)(C)NC(=O)Nc2ccc(Cl)cn2)c1	-26%	13	?	5	-71%	9%
Cc1cccc(NC(=O)c2ccccc2C(=O)O)c1	-10%	0	·	9	5%	12%
O=C(/C=C/c1ccncc1)c1cc(Cl)ccc1O	2%	20	9.3µM*	10	-4%	?
CC1(C)CC(=O)C2=C(C1)Nc1ccccc1N=C2	-13%	85*	?	50*	-23%	136%
Cc1ccc(-c2nnc(SCC#CCOC(=O)c3cccs3)o2)cc1	-66%	39	·	8.6*	?	44%
O=[N+]([O-])c1cccc(-c2c[n+]3c(n2-c2ccccc2)SCC3)c1	·	-7	1µM*	1	-7%	1µM*
O=[N+]([O-])c1ccc2nc(C3CCCCC3)[nH]c2c1	-38%	46*	?	18*	1%	41%
CC(=O)NCCN=C(C)c1sc2ccccc2c1O	10%	+	-18%	24*	5%	81%
O=C(CCc1ccc(S(=O)(=O)NCc2ccccc2)cc1)NCc1ccc2c(c1)OCO2	0%	-17	·	2	6%	-4%
Cc1nn(CC(=O)N2CCN(C)CC2)c(=O)c2ccccc12	-3%	-29	7.4µM*	-4	0%	31%
C=CCc1cccc(/C=N/NC(=O)CCC(=O)Nc2ccc(C)cc2)c1O	6%	-12	0%	-2	30%	18%
CCOC(=O)c1c(C)[nH]c(C)c1-c1ccccc1OC	8%	-20	6%	-7	-3%	-7%
CCOc1ccccc1NC(=O)NNC(=O)c1ccc2ccccc2c1	1%	-3	38%	-2	-1%	-17%
Cc1ccccc1NC(=O)c1cc(S(=O)(=O)N2CCOCC2)ccc1F	8%	-9	-1%	-2	-3%	-2%
Cc1ccc2oc(-c3cccc(N)c3)nc2c1	·	58*	-15%	26*	-10%	i
Cc1ccc(CNC(=O)CS(=O)(=O)c2ccccc2)cc1	2%	44	80%	26*	1%	18%
Cc1ccc(-c2csc3nc(C)n(N)c(=O)c23)o1	-1%	47*	90%	46*	9%	·
Cc1nc2sccn2c(=O)c1CCN1CCC(=C(c2ccc(F)cc2)c2ccc(F)cc2)CC1	-45%	-5	10µM*	-1	-2%	10µM*
Cn1nccc1C(=O)Nc1ccc2c(c1)OCCO2	-3%	96*	?	43*	-1%	84%
Cc1cccc(-n2ncc3c(Nc4ccc(F)cc4)ncnc32)c1	-2%	52*	?	44*	-9%	?
CCc1ccccc1NC(=S)N(CCCN(C)C)Cc1cc2cc3c(cc2[nH]c1=O)OCO3	-1%	-15	?	1	0%	?
SMILES	NS1 function inh	Shiga inhibitor	Pf growth 96h	Cycloheximide cs	SARS PLpro yeast	Pf growth 48h
Nc1c([N+](=O)[O-])ccc(Oc2ccccc2)c1Cl	·	26	·	7	·	·
CCS(=O)(=O)C1=NN2C(=N)/C(=C\c3ccc(OS(=O)(=O)c4ccccc4)cc3)C(=O)N=C2S1	-3%	38	?	33*	23%	6%
CN(C)C1CCN(C(=O)c2cccc(OC3CCN(S(=O)(=O)N(C)C)CC3)c2)C1 (configuration not stated)	25%	2	?	3	1%	4%
COc1cccc(NC(=S)NCc2ccc3c(c2)cc(C)n3C)c1	·	1	-125%	-3	-1%	-19%
CCCCc1nc2cc(C(=O)NCc3cn(C)nc3C)ccc2o1	-22%	-13	?	-8	-1%	-12%
COCCNC(=O)COc1cccc2c1OC(C)(C)C2	2%	12	11%	2	-3%	26%
CC(C)(C)C(=O)NNC(=O)COc1ccc2ccccc2c1Br	-4%	10	2.3µM*	-3	1%	6%
Cc1ccc(Cl)c(OC(=O)c2nn(C(C)C)c(=O)c3ccccc23)c1	-7%	6	?	-2	-4%	4%
COC(=O)CS(=O)(=O)c1cccc2cccnc12	5%	-8	?	-4	1%	15%
COCCCn1nnnc1SCC(=O)Nc1nc(C)c(C)s1	4%	-14	9%	18*	23%	35%
CCCN(CC1CC1)C(=O)CCc1nnc(C(OC)c2ccccc2)o1 (configuration not stated)	4%	46*	?	11	1%	-12%
COc1ccc(-n2nc(C(=O)NCC(=O)N3CCN(c4ccccn4)CC3)c3ccccc3c2=O)cc1Cl	·	40	?	27*	-6%	12%
CCN(CC)C(=O)CSc1nc2c(sc(=S)n2-c2ccccc2)c(=O)n1-c1ccc(OC)cc1OC	11%	-5	?	-5	0%	6.6µM*
COc1ccc(/C=C/CN2CCCC(CCC(=O)NCc3ccc(F)c(F)c3)C2)cc1 (configuration not stated)	-2%	-7	2%	9	1%	13µM*
CSCC[C@H](NC(=O)[C@H](CC(C)C)NC(=O)CCNC(=O)[C@@H](NC(=O)[C@H](Cc1ccccc1)NC(=O)[C@H](CO)NC(=O)[C@@H](N)CC(=O)O)C(C)C)C(N)=O	·	0	·	-6	·	·
O=c1cc(O)sc2ccccc12	13%	10	58%	3	-3%	13%
